Our source for the growth values is PubChem BioAssay (NCI).

This is part of a sample that, as a whole, favours compounds with a hit. Of some 83,000 tested, about 20% had one in any assay.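 How to read the values: 0–100, growth inhibition (40 = 60% inhibited); 0, no net growth; -100 to 0, cell death (-40 = 40% of starting cells died; -100 = all dead).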 Activity calls are given as the source filed them. The calls were made as follows: active = growth percent below 10; inactive = the rest.

For the assay, the system named is MDA-MB-468 breast. Kind of assay: NCI-60 one-dose screen, 48 h (100 = growth as untreated, 0 = no growth, -100 = all killed). The following applies: 10 µM unless noted.
`N#Cc1ccccc1-c1ccc(Cn2c(-c3cscn3)nc3c(Cl)cccc32)cc1`: the growth was 55.7% (inactive).

Consider `O=C1c2c(c3c4ccccc4[nH]c3c3ccc4ccccc4c23)C(=O)N1CCN1CCOCC1`, for which the growth was 58.6% (inactive).

As for `Cc1nn(-c2ccccc2)c2nc3c(nc12)C(=O)CCC3`, the growth is 88.3% (inactive).
